Calls of active or inactive are those of the source. Rule for the calls: active = hit-call score of the fitted dose curve at least 0.9, where 1 is the maximum; inactive = score below 0.9.

What is called AC50 is the concentration giving half of the maximal activity seen.

Read-out in the first assay: not listed separately
The assay is described as follows: BSK_3C_Vis: BioMAP Diversity Plus: 3C Assay for Morphology Visualization (AID 2283025).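 For AC50: light microscopy image of cell morphology used as background control; cells imaged 24 h after dosing.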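 Note: fitted both ways so gain or loss versus DMSO counts.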 As to conditions: primary human endothelial cells (HUVEC). In a few lines:
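Light-microscopy visualization of HUVEC cultures at 24 h post-treatment, with DMSO as baseline for bidirectional fitting.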
On to `C=CCCCCCCCCCCCC`, for which the outcome was inactive.
Same read-out and setting: next, `CCCCc1nc2cccnc2n1Cc1ccc(-c2ccccc2-c2nnn[nH]2)cc1`: “inactive”; `S=c1[nH]c2ccccc2s1`: “inactive”.
For the compound `CC(=O)O`, the outcome was inactive.
On the same count and under the same terms, next, `O=C1CCCCC1`: “inactive”; `CCc1nc(N)nc(N)c1-c1ccc(Cl)cc1`: “inactive”; `c1ccc2occc2c1`: “inactive”.
Take `COc1ccc(OC(F)(F)F)cc1CN[C@H]1CCCN[C@H]1c1ccccc1`: the AC50 was 3.29 µM (active).
For `NC=O`, the result was inactive.
The same measure, in the same setting: next, `CC(C)(C)c1ccccc1`: “inactive”; `O=C(NS(=O)(=O)/C=C/c1cccs1)c1ccc(F)cc1Br`: “inactive”.
As to `CCCCCCCCCC[N+](C)(C)[O-]`, the outcome was inactive.
In the case of `CC1(C)C(=O)NC(=O)N1CO`, the result was inactive.
On the same count and under the same terms, for `NC1CCCCC1` the value was “inactive”.
Same read-out and setting: for `Cc1cn([C@H]2C=C[C@@H](CO)O2)c(=O)[nH]c1=O` the value was “inactive”; for `CC(=O)OC1CC(C)OC(C)O1` (configuration not stated), “inactive”; for `O=C(O)c1[nH]n(-c2ccc(S(=O)(=O)O)cc2)c(=O)c1N=Nc1ccc(S(=O)(=O)O)cc1`, “inactive”.
With `CC(COCC(C)OC(=O)c1ccccc1)OC(=O)c1ccccc1` (configuration not stated), the outcome was inactive.
Still for that read-out and setting: next, `CCCC(=O)O`: “inactive”.
As to `CCN(CC)CCOc1ccc(C(=C(Cl)c2ccccc2)c2ccccc2)cc1`, the AC50 is 6.1 µM (active).
In the case of `O=NO`, the result was inactive.
On the same count and under the same terms, next, `COC(=O)CCCC(=O)OC`: “inactive”; `NCCOCCOCCN`: “inactive”; `CCc1cc(C2=C(C(=O)O)N(c3ccccc3C(F)(F)F)S(=O)(=O)c3ccccc32)cc2c1OCO2`: “inactive”.
Same read-out and setting: for `CCCCCCC(CCCCCCCCCCC(=O)OCC(COC(C)=O)OC(C)=O)OC(C)=O` (configuration not stated) the value was “inactive”.
As for `O=C(N[C@@H](c1ccccc1)[C@@H]1CCCCN1)c1cccc(C(F)(F)F)c1Cl`, the AC50 is 13.7 µM (active).
On to `Oc1ccccc1O`, for which the result was inactive.
Still for that read-out and setting: for `Oc1ccc(O)cc1` the value was “inactive”.

Read-out in the next assay: Pselectin, SELP (gene 6403)
The assay is described as follows: BSK_4H_Pselectin: BioMAP Diversity Plus: 4H Assay for Pselectin Biomarker Activity (AID 2283026). As to conditions: primary human endothelial cells (HUVEC); actives raise or lower the signal. In a few lines:
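ELISA of surface P-selectin on HUVEC, 24 h after dosing, with parallel SRB staining (0.1% after 10% TCA fixation, 560 nm) for overt cytotoxicity. Activity fitted in both directions relative to DMSO.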
Regarding `C=CCCCCCCCCCCCC`, the result was inactive.
The same measure, in the same setting: next, `S=c1[nH]c2ccccc2s1`: “inactive”; `O=C1CCCCC1`: “inactive”; `O=C(NS(=O)(=O)/C=C/c1cccs1)c1ccc(F)cc1Br`: “inactive”.
On to `CCCCCCCCCC[N+](C)(C)[O-]`, for which the outcome was inactive.
Same read-out and setting: for `O=C(O)c1[nH]n(-c2ccc(S(=O)(=O)O)cc2)c(=O)c1N=Nc1ccc(S(=O)(=O)O)cc1` the value was “inactive”; for `COC(=O)CCCC(=O)OC`, “inactive”; for `NCCOCCOCCN`, “inactive”.
Regarding `O=C(N[C@@H](c1ccccc1)[C@@H]1CCCCN1)c1cccc(C(F)(F)F)c1Cl`, the AC50 is 20 µM (active).
